In all, about 1,500 compounds were measured (“activity”: median about 2, lowest 2% from about -18 on). The sample holds the lowest values, similar compounds and a random draw of the others, so the mix is not that of the screen. Activity calls are given as the source filed them.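 Rule for the calls: active = inhibition of at least 40% at 10 µM; inconclusive = no clear call, values can overlap the other calls; inactive = the rest.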

The target in the test is Sulfhydryl oxidase 1 (Homo sapiens) (UniProt O00391). Nature of the test: QSOX1 enzyme inhibitors, confirmation, biochemical, ROS-Glo luminescence, single concentration (AID 1347421).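 Note: 0% = DMSO wells with enzyme and 100% = wells lacking QSOX1 enzyme.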 To be noted: recombinant hQSOX1, RNase A substrate, ROS-Glo H2O2 luminescence; at 10 µM.
Sulfhydryl oxidase 1 (Homo sapiens), sequence (O00391 whole entry, looked up): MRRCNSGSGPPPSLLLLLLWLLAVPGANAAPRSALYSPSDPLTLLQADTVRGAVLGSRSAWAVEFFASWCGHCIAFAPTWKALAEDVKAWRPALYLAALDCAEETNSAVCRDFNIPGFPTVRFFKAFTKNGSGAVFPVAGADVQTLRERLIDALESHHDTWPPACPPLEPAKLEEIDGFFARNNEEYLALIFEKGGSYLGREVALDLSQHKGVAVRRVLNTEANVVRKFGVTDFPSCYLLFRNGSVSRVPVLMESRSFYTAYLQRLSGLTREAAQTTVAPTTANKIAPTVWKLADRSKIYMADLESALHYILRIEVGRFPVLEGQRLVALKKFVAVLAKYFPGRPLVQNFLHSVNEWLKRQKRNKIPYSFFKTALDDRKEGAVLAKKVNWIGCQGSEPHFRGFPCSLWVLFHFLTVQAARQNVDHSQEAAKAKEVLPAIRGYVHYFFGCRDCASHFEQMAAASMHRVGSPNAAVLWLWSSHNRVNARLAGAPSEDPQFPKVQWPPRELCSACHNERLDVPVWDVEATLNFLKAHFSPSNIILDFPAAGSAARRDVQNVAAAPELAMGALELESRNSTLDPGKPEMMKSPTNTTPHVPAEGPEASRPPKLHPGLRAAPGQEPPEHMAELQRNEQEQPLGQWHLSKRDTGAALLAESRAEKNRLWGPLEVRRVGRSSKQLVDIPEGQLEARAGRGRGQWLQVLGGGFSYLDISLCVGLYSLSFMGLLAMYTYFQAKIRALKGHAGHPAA
Turning to `COCc1ccc(C(=O)N2CCC(CCC(=O)NCc3cccnc3)CC2)o1`, the activity came out at 4.1%.

For `Cc1ccc(S(=O)(=O)N2CCC(C(=O)N3CCN(c4ccccn4)CC3)CC2)cc1`, the activity was -18.7% (inactive).

Consider `CCN1CCCC1CN(CC1CCN(CCOC)CC1)C(=O)CCc1ccc(=O)[nH]n1` (stereo not given), for which the activity was determined as 6.9%.

Regarding `FC(F)(F)c1cc(-c2ccco2)nc(NCc2cccs2)n1`, the activity is -4.8% (inactive).

On to `c1ccc(-c2nn3c(-c4ccco4)nnc3s2)nc1`, for which the activity is -4.2% (inactive).

For the compound `Cc1nc(SCC(=O)N2CCN(c3ccccc3)CC2)nc2c1CCCC2`, the activity was -19.5% (inactive).

Consider `Fc1ccccc1-c1noc2c1CN(Cc1ccc3c(c1)OCCO3)CC2`, for which the activity is -4.5% (inactive).

As for `CC(C)Oc1cccc(C(=O)Nc2ncn[nH]2)c1`, the activity was -3.3% (inactive).

Take `CCS(=O)(=O)c1ncc(CN(C)CC(O)c2ccccc2)n1Cc1ccccc1` (stereo not given): the activity is 6.9%.

In the case of `CC(C)NC(=O)C1CCN(C2CCN(C3CCSCC3)CC2)CC1`, the activity came out at 0.2%.

With `Cn1ccnc1C1CCCCN1Cc1c(C(=O)N2CCCCCCC2)nc2sccn12` (stereo not given), the activity was found to be 10.8%.

Take `NC(=O)C1CCCN(C(=O)Nc2ccc(F)cc2)C1` (stereo not given): the activity was -0.4% (inactive).

Turning to `Cc1nc(CC(=O)N2CCCC(CCC(=O)N3CCN(c4ccccn4)CC3)C2)cs1` (stereo not given), the activity was -2.5% (inactive).

On to `COc1ccc(S(=O)(=O)N2CCCC2)cc1N(C)S(C)(=O)=O`, for which the activity is -11% (inactive).

On to `COc1ccc(C(C)(C)NC(=O)C2CCC(=O)N(Cc3ccccc3F)C2)cc1OC` (stereo not given), for which the activity is -0.6% (inactive).

`COc1cc(CNCc2ccc(F)cc2)ccc1OCC(O)CN1CCOCC1` (stereo not given): the activity amounted to 2.4%.

As for `O=C1CN(c2nc3nonc3nc2NC2CCCC2)CCN1C1CCCC1`, the activity is -1.2% (inactive).

Turning to `COc1ccc(OC2CCN(C(=O)C3CC3)CC2)c(C(=O)NCCCN2CCOCC2)c1`, the activity was 2%.

On to `O=C1CCC(C(=O)N2CCC(Oc3cccc(F)c3)CC2)CN1CCc1ccccn1` (stereo not given), for which the activity turned out to be 0.7%.

In the case of `CN(C)S(=O)(=O)c1cccc(S(C)(=O)=O)c1`, the activity came out at 8.2%.

With `CN(CCc1ccccn1)C(=O)CCC1CCCN(C(=O)Cc2cccnc2)C1` (stereo not given), the activity is 4.4%.

Take `O=C(CCc1ccncc1)N1CCOC(Cc2ccccc2Cl)C1` (stereo not given): the activity amounted to 3.1%.

`CCCCNC(=O)N1CCN(Cc2ccccc2Cl)CC1`: the activity was -7% (inactive).

Turning to `C=CCC1(CC=C)CCCN1C(=O)c1cn(CC2COc3ccccc3O2)nn1` (stereo not given), the activity is -0.3% (inactive).

Consider `Cc1cc(CNCc2cccc(OCC(O)CN3CCCCCC3)c2)on1` (stereo not given), for which the activity is -2.7% (inactive).

Turning to `COc1cc(C(=O)NC2CCCCC2)ccc1OC1CCN(C(C)=O)CC1`, the activity came to 3.4%.

For `O=C(Cn1nnc(-c2cccs2)n1)NCCC1=CCCCC1`, the activity was -7.9% (inactive).

As to `COc1ccc(-c2noc(CN3CCC(C)CC3)n2)cc1OC`, the activity is -16% (inactive).

As to `CCN1CCN(CC(O)COc2cccc(CNCCCSC)c2)CC1` (stereo not given), the activity was 9.1%.

With `CN(C)S(=O)(=O)c1ccc(CCC(=O)N2CCOCC2)cc1`, the activity was 1.9%.

On to `O=C(c1ccc(-c2ccccc2)c(F)c1)C1CCCN(C(=O)CCc2cnccn2)C1` (stereo not given), for which the activity was 9.5%.

`O=C(CN1C(=O)CCNC1=O)N1CCC(OCc2ccccc2)CC1`: the activity is 2.9%.

For `COCCN1CCCC(O)(CN2CCCCCC2)C1=O` (stereo not given), the activity was determined as 10.4%.

Take `CCOC(=O)C1(CCCc2ccccc2)CCN(C(=O)CCn2cnnn2)CC1`: the activity is 0.6%.

For `Cc1ccc(S(=O)(=O)c2ncsc2Cl)cc1`, the activity came to 0.6%.

Take `CCN1CCN(c2ncc3c(n2)CC(c2ccc(OC)c(OC)c2)CC3=O)CC1` (stereo not given): the activity is -19% (inactive).

Take `O=C(CCC1CCCN(C/C=C/c2ccc(F)cc2)C1)N1CCCC1` (stereo not given): the activity is -1.2% (inactive).

As to `CCSCCn1ncc(N2CCNCC2)cc1=O`, the activity was 1.4%.

For `Cc1cc(N2CCN(C(=O)c3cn(Cc4ccccc4F)nn3)CC2)cc(C)n1`, the activity is 2.1%.

For `CCn1cc(-c2nc(-c3ccccn3)no2)cn1`, the activity was 44.4% (active).

As for `COc1ccc(NC(=O)NC2CC(=O)N(CC(C)(C)C)C2)c(OC)c1` (stereo not given), the activity is -1.6% (inactive).

As to `COc1cccc(CN2CCCC(NCc3ccc4nonc4c3)C2)c1` (stereo not given), the activity is -3.2% (inactive).

Consider `CN(C)CCC1CN(Cc2cnc(-c3ccccc3)s2)CCO1` (stereo not given), for which the activity was -0.6% (inactive).

For the compound `COc1cccc(CNCc2ccc(F)cc2)c1`, the activity is -17.7% (inactive).

As to `CCN(CC)CC(=O)N1CCOC(Cc2ccccc2Cl)C1` (stereo not given), the activity came to 2.5%.

With `Cc1nonc1CC(=O)N1CCC(CCC(=O)N2CCN(c3ccccc3)CC2)CC1`, the activity came out at 11.2%.

With `OCC1CCN(C2CCCN(Cc3cccc(OC4CCCC4)c3)C2)CC1` (stereo not given), the activity came to 7%.

Take `O=C(C1CCCO1)N1CCc2[nH]nc(-c3ccc(C(F)(F)F)cc3)c2C1` (stereo not given): the activity is -2.9% (inactive).

For `O=C(Nc1ccccc1)N1CCN(c2nsc3ccccc23)CC1`, the activity was -22.1% (inactive).

Turning to `Cc1cc(Oc2ccccc2)nc(Oc2ccc(=O)n(-c3ccccc3)n2)n1`, the activity was -9.1% (inactive).

For `Cc1occc1C(=O)Nc1ccc([N+](=O)[O-])cn1`, the activity is 17.1%.

`COc1cc(CN2CC[C@@H](N3CCCCCC3)[C@H](O)C2)ccc1F`: the activity was determined as 0.7%.

Regarding `Cc1ccccc1CC(=O)NCC(C)C`, the activity was -16% (inactive).

`COc1ccc(OC)c(-c2nc(CN3CCN(C(=O)c4ccco4)CC3)c(C)o2)c1`: the activity is -4% (inactive).

For the compound `COc1ccc(N2CCN(C(=O)c3cccc(-n4cnnc4)c3)CC2)cc1`, the activity was -22.3% (inactive).

In the case of `COCCN1C(=O)C(=O)/C(=C(\O)c2ccc(OC)cc2C)C1c1cccnc1` (stereo not given), the activity was -3% (inactive).

On to `CCN(CC)S(=O)(=O)Cc1ccccc1Cl`, for which the activity is -19.9% (inactive).

On to `CC(C)Cc1ccc(CN2CCCC(NC3CCN(C)CC3)C2)cc1` (stereo not given), for which the activity was -2.5% (inactive).

Turning to `CC(C)C(=O)N1CCN(c2ccc(NC(=O)c3ccccn3)cc2)CC1`, the activity was 7.7%.

`CC(=O)Nc1cccc(C(=O)N2CCN(c3ccccc3)CC2)c1`: the activity is 5.9%.

For the compound `COc1ccc(N2CCN(C3CCCN(Cc4nc5ccccc5nc4C)C3)CC2)cc1` (stereo not given), the activity stood at 7.9%.

As for `O=c1c2ccccc2nc(NCCO)n1Cc1ccccc1`, the activity was -20.3% (inactive).

On to `COc1ccccc1Oc1ncccc1CNCC1CCOC1` (stereo not given), for which the activity was found to be 2.6%.

On to `CC(C)CCCC1CN(C(=O)c2ccc(N3CCN(C)CC3)cc2)CCO1` (stereo not given), for which the activity came to 6.6%.

Turning to `COc1ccccc1CCN1CCC(CN(C)C(=O)c2cscn2)CC1`, the activity is -1.8% (inactive).

On to `COc1cccc(CN2CCCC3(CCN(Cc4ccccn4)C3)C2)c1OC` (stereo not given), for which the activity came to 7.4%.

Take `FC(F)(F)c1cc(-c2ccco2)nc(N2CCCCC2)n1`: the activity is -20.8% (inactive).

In the case of `COc1ccc(S(=O)(=O)N2CCCC(C(=O)NC3CC3)C2)cc1OC` (stereo not given), the activity is -18.9% (inactive).

In the case of `CC(=O)c1cccc(OCc2cc(C(=O)N(CC3CC3)CC3CCCO3)no2)c1` (stereo not given), the activity was determined as 0.5%.

With `CC(C)(C)NC(=O)CN1C(=O)CCC1=O`, the activity was -0.4% (inactive).

Consider `CC(C)(CO)NC(=O)CC(c1ccccc1)c1ccc(Cl)cc1` (stereo not given), for which the activity turned out to be 0.5%.

Regarding `O=C(CSc1nnc(-c2ccco2)o1)Nc1ccc(Br)cc1`, the activity stood at 2.3%.

For `COc1ccc(CNCCCN2CCOCC2)cc1OCC(O)CN1CCCC1` (stereo not given), the activity is 4.6%.

For `C=CCn1cc(CNC2CC(=O)N(Cc3cccc(F)c3)C2)c(C)n1` (stereo not given), the activity was -1.3% (inactive).

With `CC(C)CCCC1CN(Cc2ncc[nH]2)CCO1` (stereo not given), the activity amounted to 5.8%.

`COc1ccc(C2CC(=O)c3cnc(NC4CC4)nc3C2)cc1` (stereo not given): the activity came out at 3.9%.

On to `O=C(Nc1ccc(-c2nc3ccccc3[nH]2)cc1)c1ccccn1`, for which the activity was 5.8%.

Take `CSc1ncc(CN2CCCC(CO)(CCOc3ccccc3)C2)cn1` (stereo not given): the activity was found to be 10.5%.

Consider `CS(=O)(=O)N(CC(=O)N1CCCC1)Cc1ccc(F)cc1`, for which the activity was -19.7% (inactive).

Turning to `O=C(/C=C/c1cccnc1)N1CCCC(N2CCN(c3ccc(F)cc3)CC2)C1` (stereo not given), the activity is 1%.

On to `COc1ccccc1/C=C/CN1CCNC(=O)C1CC(=O)NCCOc1cccnc1` (stereo not given), for which the activity is -2% (inactive).

On to `Cc1ccc(NC(=O)CN2CCc3ccccc3C2)cc1`, for which the activity is -21.7% (inactive).

With `Cc1cc(S(=O)(=O)n2ccnc2)c(C)c(C)c1C`, the activity is -0.1% (inactive).

Take `Cc1oc(-c2ccccc2Cl)nc1CN(Cc1cnn(C)c1)C(C)C`: the activity was 5.9%.

For `COC(=O)c1ccc(-c2noc(CN(C)CC3Cc4ccccc4O3)n2)cc1` (stereo not given), the activity amounted to 5.4%.

Turning to `CC(C)Oc1ccc(NC(=O)CCN2C(=O)c3ccccc3C2=O)cc1`, the activity was 0.6%.

On to `CN1CCCCCC1C(=O)NCc1cccnc1N1CCN(c2ccccn2)CC1` (stereo not given), for which the activity was -5.2% (inactive).

For the compound `CN(C)CCC1CN(C(=O)CSc2ccccc2)CCO1` (stereo not given), the activity stood at 4.2%.

On to `O=C(O)c1ccc(S(=O)(=O)N2CCSCC2)cc1`, for which the activity was -3% (inactive).

For `CS(=O)(=O)c1ncc(CO)n1Cc1ccccc1`, the activity was -4.5% (inactive).

For the compound `NC(=O)COc1ccc(S(=O)(=O)N2CCOCC2)cc1`, the activity was -13.3% (inactive).

In the case of `COc1ccc(C(C)N(C)Cc2nc(-c3ccc(OC)cc3OC)oc2C)cc1` (stereo not given), the activity was 5.7%.

For the compound `Cc1noc(C)c1CC(=O)N1CCCC(CCC(=O)N(C)CCc2ccccn2)C1` (stereo not given), the activity stood at 5.3%.

As for `COc1ccc(CNCCCSC)cc1OCC(O)CN(C)C(C)C` (stereo not given), the activity stood at 3.5%.

With `O=C(Nc1n[nH]c(C2CCCCC2)n1)N1CCOC2(CCCC2)C1`, the activity stood at 1%.

On to `CCOC(=O)c1nc(-c2ccc(F)cc2)no1`, for which the activity was -21.6% (inactive).

On to `O=C(NCCc1ccc(Cl)cc1)c1cccc(-n2cnnc2)c1`, for which the activity is -1% (inactive).

As to `CCC(=O)Oc1ccc(-c2nc(-c3cccc(OC)c3)no2)cc1`, the activity is 86.9% (active).

`O=C1CCCN1CCCNCc1cccc(OCC(O)CN2CCCCCC2)c1` (stereo not given): the activity stood at 5.6%.

For the compound `CCN(CC)C(=O)NCc1ccc2c(c1)OCO2`, the activity is -18.4% (inactive).

For the compound `Cc1nc2sccn2c1C(=O)N1CCCC(N(C)Cc2ccccc2)C1` (stereo not given), the activity was -0.3% (inactive).

For `O=C(NCc1ccc2c(c1)OCO2)C1CCC(=O)N(CCc2cccc(F)c2)C1` (stereo not given), the activity is -2% (inactive).

Consider `C=CCC(=O)N(CCOC)CC1CCCN(C2Cc3ccccc3C2)C1` (stereo not given), for which the activity was determined as 6.2%.

With `Cc1ccc(S(=O)(=O)CC(=O)N2CCN(c3ccccc3)CC2)cc1`, the activity was -17% (inactive).

For the compound `O=C(c1cc2ccccc2oc1=O)N1CCOC(CC2CCCCC2)C1` (stereo not given), the activity is 0.4%.

The values above are taken from PubChem BioAssay AID1347421 (Sanford-Burnham Center for Chemical Genomics, 2020).
